Experimental data reported in PubChem BioAssay AID1159580 (chemical genetic matrix, 2015).
“And” between values parts separate entries of the source, which are not always exact repeats. Equal values may be shown once. Among all 5,500 compounds or so, about 2,000 (36%) were called active. Inconclusive results (about 18%) are left out. Rule as the data show it: active = normalized growth mostly below about 0.91 (no sharp cut-off); inconclusive = no clear call, values can overlap the other calls; inactive = mostly above about 0.92. The list shows a part of the results.

Assay: chemical genetic growth profiling, strain panel (AID 1159580);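 also: tested at 20 µM; growth read once vehicle control cultures reached saturation at 30 °C; 1 = growth at the plate median or of vehicle wells; lower values mean less growth of the strain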
Details: S. cerevisiae deletion strains, growth OD

Measured: normalized growth

C[C@@H]1C(=O)O[C@H]2[C@H]1CC[C@@]1(C)C=CC(=O)[C@@]3(C)O[C@@]213
inactive: locus YAL013W, strain DEP1, stronger effect = lower value 1 | locus YAL021C, strain ccr4, stronger effect = lower value 1.01 | locus YAL026C, strain drs2, stronger effect = lower value 1.02 | locus YAL030W, strain snc1, stronger effect = lower value 1.01 | locus YBL061C, strain skt5, stronger effect = lower value 1.01 | locus YBR009C, strain hhf1, stronger effect = lower value 1.01 | locus YBR021W, strain FUR4, stronger effect = lower value 1 | locus YBR023C, strain chs3, stronger effect = lower value 1.02 | locus YBR171W, strain sec66, stronger effect = lower value 1.02 | locus YBR229C, strain ROT2, stronger effect = lower value 1.01 | locus YBR231C, strain swc5, stronger effect = lower value 1.02 | locus YBR279W, strain paf1, stronger effect = lower value 1.01 | locus YCL011C, strain gbp2, stronger effect = lower value 1.01 | locus YCL016C, strain dcc1, stronger effect = lower value 1 | locus YCL029C, strain bik1, stronger effect = lower value 1.04 | locus YCL069W, strain vba3, stronger effect = lower value 1.03 | locus YCR088W, strain abp1, stronger effect = lower value 1.01 | locus YDL005C, strain med2, stronger effect = lower value 1.02 | locus YDL035C, strain GPR1, stronger effect = lower value 1.02 | locus YDL040C, strain nat1, stronger effect = lower value 1 | locus YDL074C, strain BRE1, stronger effect = lower value 1.02 | locus YDL101C, strain DUN1, stronger effect = lower value 1.01 | locus YDL134C, strain PPH21, stronger effect = lower value 0.993 | locus YDL185W, strain tfp1, stronger effect = lower value 0.986 | locus YDL192W, strain arf1, stronger effect = lower value 1.01 | locus YDR001C, strain nth1, stronger effect = lower value 1.01 | locus YDR069C, strain doa4, stronger effect = lower value 1.03 | locus YDR101C, strain arx1, stronger effect = lower value 1.01 | locus YDR137W, strain rgp1, stronger effect = lower value 0.982 | locus YDR150W, strain NUM1, stronger effect = lower value 1.01 | locus YDR159W, strain sac3, stronger effect = lower value 1.06 | locus YDR162C, strain NBP2, stronger effect = lower value 1.02 | locus YDR195W, strain ref2 1.01 | locus YDR297W, strain sur2, stronger effect = lower value 1 | locus YDR318W, strain mcm21, stronger effect = lower value 1.02 | locus YDR334W, strain swr1, stronger effect = lower value 1.02 | locus YDR335W, strain msn5, stronger effect = lower value 1.01 | locus YDR388W, stronger effect = lower value 1.01 | locus YDR392W, strain spt3, stronger effect = lower value 0.996 | locus YDR502C, strain sam2, stronger effect = lower value 1.02 | locus YEL003W, strain gim4, stronger effect = lower value 1.01 | locus YEL037C, strain rad23, stronger effect = lower value 1.02 | locus YEL061C, strain CIN8 (second series), stronger effect = lower value 1.01 | locus YEL061C, strain CIN8, stronger effect = lower value 1.01 | locus YER015W, strain faa2, stronger effect = lower value 1.02 | locus YER016W, strain bim1, stronger effect = lower value 1.01 | locus YER110C, stronger effect = lower value 1.01 | locus YER111C, strain swi4, stronger effect = lower value 1.02 | locus YER155C, strain BEM2 (second series), stronger effect = lower value 1.03 | locus YER155C, strain BEM2, stronger effect = lower value 0.996 | locus YER167W, strain BCK2, stronger effect = lower value 1.02 | locus YFR010W, strain ubp6, stronger effect = lower value 1.06 | locus YGL078C, strain dbp3, stronger effect = lower value 1.03 | locus YGL086W, strain mad1, stronger effect = lower value 1.02 | locus YGL167C, strain pmr1, stronger effect = lower value 1.02 | locus YGL173C, strain kem1, stronger effect = lower value 1.02 | locus YGL227W, strain vid30, stronger effect = lower value 1.02 | locus YGL240W, strain doc1, stronger effect = lower value 1.01 | locus YGL248W, strain PDE1, stronger effect = lower value 1.02 | locus YGL253W, strain hxk2, stronger effect = lower value 1.05 | locus YGR078C, strain PAC10, stronger effect = lower value 1.02 | locus YGR135W, strain pre9, stronger effect = lower value 1.03 | locus YGR229C, strain SMI1, stronger effect = lower value 1.02 | locus YGR252W, strain gcn5, stronger effect = lower value 1.06 | locus YHR013C, strain ard1, stronger effect = lower value 0.995 | locus YHR027C, strain rpn1, stronger effect = lower value 1.02 | locus YHR030C, strain SLT2, stronger effect = lower value 1.01 and 1.04 | locus YHR079C, strain IRE1 (second series), stronger effect = lower value 1.02 | locus YHR079C, strain IRE1, stronger effect = lower value 1.04 | locus YHR094C, strain hxt1, stronger effect = lower value 1 | locus YHR129C, strain ARP1, stronger effect = lower value 1.01 | locus YHR142W, strain chs7, stronger effect = lower value 1.02 | locus YHR200W, strain rpn10, stronger effect = lower value 1.02 | locus YIL066C, strain RNR3, stronger effect = lower value 1.02 | locus YIL073C, strain SPO22, stronger effect = lower value 1.05 | locus YIL125W, strain kgd1, stronger effect = lower value 1.03 | locus YIR030C, strain dcg1, stronger effect = lower value 1.02 | locus YJL092W, strain hpr5, stronger effect = lower value 1.02 | locus YJL095W, strain BCK1 (second series), stronger effect = lower value 1.01 | locus YJL095W, strain BCK1, stronger effect = lower value 1.03 | locus YJL115W, strain asf1, stronger effect = lower value 1.02 | locus YJL129C, strain trk1, stronger effect = lower value 1.04 | locus YJL134W, strain LCB3, stronger effect = lower value 1 | locus YJL154C, strain vps35, stronger effect = lower value 1.01 | locus YJL164C, strain tpk1, stronger effect = lower value 1.01 | locus YJL166W, strain qcr8, stronger effect = lower value 1.01 | locus YJL168C, strain set2, stronger effect = lower value 1.01 | locus YJL187C, strain SWE1 (second series), stronger effect = lower value 1.04 | locus YJR043C, strain POL32, stronger effect = lower value 1.02 | locus YJR066W, strain TOR1, stronger effect = lower value 0.959 | locus YJR075W, strain HOC1, stronger effect = lower value 1.02
